Assay results as given in PubChem BioAssay (NCI).
About 79,000 compounds went through this panel and 15% of them were active in at least one assay; those are over-represented in the sample as a whole. Unmarked numbers belong to inactive results. The source made the active and inactive calls. Rule as the data show it: active = growth inhibition above about 70%; inactive = the rest. Where a SMILES comes first, the peptide text is derived from it. [ ]: non-standard residue; d: D form. The star is where a group is joined. Phe(4-NO2) = N[CH](Cc1ccc([N+](=O)[O-])cc1)C(=O)O; Boc = CC(C)(C)OC(=O)*

Key:
[1] = NCI Yeast Anticancer Drug Screen. Data for the rad50 strain (AID 155);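 also: 0% = growth of vehicle-only cultures of the same strain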; details: S. cerevisiae rad50 strain growth inhibition; at 50.0 µM; hits give high values
Method in brief: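 A DNA repair-deficient yeast mutant serves as the test organism; compound-induced growth inhibition is calculated against vehicle-treated cells.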

[2] = NCI Yeast Anticancer Drug Screen. Data for the mec2-1 strain (AID 157); details: S. cerevisiae mec2-1 strain, at 50.0 µM, hits give high values
Method in brief: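 Test agents were screened against the mec2-1 yeast strain, with defined DNA repair or cell cycle alteration. Growth was scored as inhibition against vehicle-only controls.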

[3] = NCI Yeast Anticancer Drug Screen. Data for the sgs1 mgt1 strain (AID 161);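 also: 0% = growth of cultures given vehicle only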; details: S. cerevisiae sgs1 mgt1 strain, at 50.0 µM, hits give high values
Method in brief: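 Read-out: growth inhibition vs vehicle controls. Cells: mutant yeast strain deficient in DNA damage repair.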

[4] = NCI Yeast Anticancer Drug Screen. Data for the cln2 rad14 strain (AID 165);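 also: 0% = growth equal to vehicle treated cultures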; details: S. cerevisiae cln2 rad14 strain, at 50.0 µM, hits give high values
Method in brief: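 Growth of compound-exposed yeast (cln2 rad14 genotype) measured and expressed as inhibition relative to vehicle.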

[5] = NCI Yeast Anticancer Drug Screen. Data for the bub3 strain (AID 167); details: S. cerevisiae bub3 mutant strain, at 50.0 µM, hits give high values
Method in brief: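 Inhibition values come from growth of compound-treated mutant yeast normalised to vehicle-treated controls.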

[6] = NCI Yeast Anticancer Drug Screen. Data for the mlh1 rad18 strain (AID 175); details: S. cerevisiae mlh1 rad18 strain growth inhibition; at 50.0 µM; hits give high values
Method in brief: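 In this whole-cell yeast screen, a strain with altered DNA damage repair is challenged with compound, and its growth is measured against matched vehicle-treated controls.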

Row | SMILES | growth inhibition [1] | growth inhibition [2] | growth inhibition [3] | growth inhibition [4] | growth inhibition [5] | growth inhibition [6]
1 | COc1ccc2nccc(C)c2c1 | -13% | 16.9% | -0.9% | -0.9% | 1.5% | -0.25%
2 | c1ccc2c(SCN3CCOCC3)cccc2c1 (tested in a mixture with another compound) | 35% | 21.6% | 39% | 40.9% | 21.8% | 29.8%
3 | CN(C)C=Nc1ccc([N+](=O)[O-])cc1 | -7.7% | -2.65% | -1.25% | -12.8% | -0.6% | -5.3%
4 | CCCCOCCOCCOS(=O)(=O)c1ccc(C)cc1 | 11.1% | 1.6% | 12.6% | 5% | 10.2% | 13.9%
5 | CC(=O)Nc1ccc(S(=O)(=O)N/N=C(\C)c2csc3ccccc23)cc1 | -2.7% | -5.25% | -19.9% | -16.1% | -4.05% | 0.15%
6 | CC1=NN(C(=O)CC(=O)Nc2ccc(C(=O)O)cc2)C(=O)C1N=Nc1ccccc1C(=O)O (configuration not stated) | 18.1% | 18% | 6.25% | -6.5% | -1.9% | 25.7%
7 | CCCCOS(=O)OCCCC | 22.7% | 29.5% | -6.1% | 13.2% | 0.15% | -14.8%
8 | O=Nc1c(O)c(S(=O)(=O)O)cc2cc(S(=O)(=O)O)ccc12 | 24.9% | -1.8% | 51.1% | 17.9% | 37.6% | 11.2%
9 | CCOC(=N)Cc1ccccc1 | 3.7% | 21.1% | 4.6% | -10.8% | 23.4% | -27.9%
10 | CCOc1ccc(C2OCC(C)O2)cc1OC (configuration not stated) | 13.2% | 13.6% | 2.3% | 10.3% | -0.5% | 11.7%
11 | Cc1cccc(C)c1NN | 23.2% | -4.15% | 11.8% | -12.7% | -11.5% | 24.2%
12 | CCn1ncc2c1nc(-c1ccccc1)c[n+]2[O-] | 17.1% | 4% | -34.5% | -12.4% | -44.9% | -52%
13 | CCCCOP(=O)(Cc1ccc(Cl)cc1Cl)OCCCC | 99.5% (active) | 99.7% (active) | 99.5% (active) | 99% (active) | 99.4% (active) | 99.5% (active)
14 | O=C(NCCCc1ccccc1)Nc1ccccc1 | 16.4% | -0.65% | -8.05% | -10.4% | -1.35% | 3.45%
15 | Cc1nc2c(=O)[nH]c3ccccc3c2o1 | -3.25% | 7% | 3.1% | -7% | -10.3% | -32.4%
16 | CCCCCCC(CC)C(N)=O (configuration not stated) | 9.1% | 7.8% | -4.1% | -7.8% | -8.15% | -7.6%
17 | N#CC(C#N)=Cc1cccc(Oc2ccccc2)c1 | 57.1% | -2.8% | 9.6% | 8.65% | -8.65% | -15.7%
18 | CC1(C)OC(C(F)(F)F)(C(F)(F)F)c2cc(C(C)(C)C)ccc2S1 | -26.9% | -29.8% | -12.7% | -35.4% | -1% | -9.95%
19 | CC(N)(Cc1c[nH]c2ccccc12)C(=O)O (configuration not stated) | -13.3% | -43.5% | -16.1% | -26.9% | -15.8% | -19.4%

Row | SMILES | growth inhibition [1] | growth inhibition [2] | growth inhibition [3] | growth inhibition [4] | growth inhibition [5] | growth inhibition [6]
20 | C=C(Br)CN1CCC2(c3ccccc3)C(=O)C([Se]c3ccccc3)CCC12 (configuration not stated) | -5.45% | 8.15% | 8.9% | -7.25% | -1.35% | -0.95%
21 | CCOC(=O)/C(=C\c1ccc(N(C)C)cc1)S(=O)(=O)C(F)(F)C(F)(F)C(F)(F)C(F)(F)F | 2% | 9.6% | 6.1% | -9.7% | 4.75% | 15.2%
22 | COc1ccc(NC(=O)CSc2cc(Cl)ccc2Cl)cc1 | 10.7% | 7.15% | 32.1% | 18.9% | 21.6% | 27.9%
23 | CC(=O)O[C@@H]1CC[C@@]2(C)C(=O)C34C[C@@]5(C)C([C@@H](C)CCCC(C)C)CCC5(C)[C@](O)(O3)C(=O)[C@H]4C2C1(C)C (some centres not stated) | 18.4% | 24.6% | 11.5% | 1.8% | -0.05% | 27.1%
24 | CC(=O)C1(C)CCC2C3CCC4=CC(=O)CCC4=C3CCC21C (configuration not stated) | 32.1% | 1.3% | 50.9% | 9.9% | 34% | 23.6%
25 | CC1CC(C)(C)C(C[NH-])C1[NH-].[Cl][Pt+2][Cl] (configuration not stated) | 23.8% | 20.5% | 34.3% | 24.1% | 28.9% | 28.1%
26 | CCS(=O)CCO (configuration not stated) | -22.7% | -20.4% | -15.8% | -21.8% | 10.8% | -14.2%
27 | CCOc1c(OC)cc(-c2nc3n(n2)C(=O)C(CC)S3)cc1OC (configuration not stated) | -15.6% | -17.4% | -41.3% | -4.85% | -3.65% | -4.2%
28 | COc1ccccc1C1C(C(=O)Nc2ccccc2)=C(C)NC(C)=C1C(=O)Nc1ccccc1 | -3.2% | -21.9% | -36.2% | 15.1% | -3.85% | -11.2%
29 | COC(=O)CCC(NC(=O)OC(C)(C)C)C(=O)NC(Cc1ccc([N+](=O)[O-])cc1)C(=O)NC(CCC(=O)OC)C(=O)OC (configuration not stated) (Boc-Glu(OMe)-[Phe(4-NO2)]-Glu(OMe)-OMe; configuration not given here) | 7.6% | -6.6% | 9.9% | 20.6% | 11.7% | -44.1%
30 | O=[N+]([O-])c1ccc(N=N/C(=N\Nc2ccccc2)c2nc3ccccc3[nH]2)c([N+](=O)[O-])c1 | 7.45% | -5.2% | -7.35% | 19.6% | -4.35% | 15.2%
31 | OCc1ccc(CO)cc1 | 18.4% | 29.6% | -15.6% | -4.2% | 8.65% | 7.2%
32 | CCCCCC(=O)Cc1cc(O)cc2c1C(=O)Oc1cc(O)c(C(=O)O)c(CCCCC)c1O2 | 26.1% | 7.45% | 32% | 17.8% | 16.4% | 16.9%
33 | O=C(N/N=C\c1ccc2c(c1)CCC2)c1cccc2ccccc12 | -5.9% | 1.35% | -11.9% | -6.1% | 10.2% | -2.9%
34 | O=C1CCSC(=S)N1c1ccc(F)cc1F | 18% | 4.65% | 18.4% | 28.9% | 4.7% | -1.15%
35 | CCCNC(=O)c1ccccc1O | 9.95% | 3.05% | 3.9% | 1.4% | 0.3% | 7.45%
36 | CNC(=O)OCCCCCCCCCCOC(=O)NC | 2.8% | -0.1% | 6.2% | -23.7% | -17.9% | 4.65%
37 | CCN1C(NN)=NS(=O)(=O)c2ccccc21 | -31.1% | -7.55% | -15.2% | -19.9% | 8.2% | 10.8%
